Measured values published in PubChem BioAssay (NCI).
This is part of a sample that, as a whole, favours compounds with a hit. Of some 79,000 tested, about 15% had one in any assay. Activity calls are given as the source filed them. Rule as the data show it: active = growth inhibition above about 70%; inactive = the rest.

What was measured:
[1] = NCI Yeast Anticancer Drug Screen. Data for the rad52 strain (AID 147);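 also: 0% = growth of vehicle-treated control cultures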; settings: S. cerevisiae rad52 mutant growth inhibition, stronger effect = higher value
Procedure, shortened: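 The repair-mutant yeast strain was incubated with compounds, then growth was read and inhibition derived relative to vehicle.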

[2] = NCI Yeast Anticancer Drug Screen. Data for the wt1 strain (AID 149);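 also: 0% = growth of vehicle-treated wt1 cultures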; settings: S. cerevisiae wt1 strain (SPY 50644) growth inhibition, stronger effect = higher value
Procedure, shortened: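 Each compound is tested on wt1 yeast and the loss of growth versus vehicle gives the inhibition value.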

[3] = NCI Yeast Anticancer Drug Screen. Data for the rad50EPP+ strain (AID 151);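 also: 0% = growth of vehicle-treated control cultures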; settings: S. cerevisiae rad50 mutant strain, stronger effect = higher value
Procedure, shortened: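 Vehicle-normalised growth inhibition; rad50EPP+ yeast strain, altered in DNA damage repair, compound-treated.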

[4] = NCI Yeast Anticancer Drug Screen. Data for the mgt1 strain (AID 153); settings: S. cerevisiae mgt1 mutant growth inhibition, stronger effect = higher value
Procedure, shortened: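 Vehicle-normalized growth inhibition is determined in mgt1 yeast, a strain selected for a defined alteration in DNA repair or cell cycle control.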

[5] = NCI Yeast Anticancer Drug Screen. Data for the rad50 strain (AID 155);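 also: 0% = growth of vehicle-only cultures of the same strain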; settings: S. cerevisiae rad50 strain growth inhibition, stronger effect = higher value
Procedure, shortened: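 Vehicle-treated cultures provide the reference for the growth inhibition reported for compound-exposed, repair-deficient yeast.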

[6] = NCI Yeast Anticancer Drug Screen. Data for the mec2-1 strain (AID 157); settings: S. cerevisiae mec2-1 strain, stronger effect = higher value
Procedure, shortened: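 Mutant yeast (mec2-1) grown with compound; growth inhibition relative to vehicle control reported.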

[7] = NCI Yeast Anticancer Drug Screen. Data for the rad14 strain (AID 159);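 also: 0% = growth of vehicle-treated control cultures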; settings: S. cerevisiae rad14 strain growth inhibition, stronger effect = higher value
Procedure, shortened: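 Inhibition of growth is reported for a repair-deficient yeast mutant following compound treatment, calculated relative to cultures that received vehicle.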

[8] = NCI Yeast Anticancer Drug Screen. Data for the sgs1 mgt1 strain (AID 161);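 also: 0% = growth of cultures given vehicle only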; settings: S. cerevisiae sgs1 mgt1 strain, stronger effect = higher value
Procedure, shortened: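 Compounds are added to genetically altered yeast, and growth is compared with cultures given vehicle alone to give percent inhibition.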

[9] = NCI Yeast Anticancer Drug Screen. Data for the CLN2oe strain (AID 163);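 also: 0% = growth of vehicle-only control cultures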; settings: S. cerevisiae CLN2oe strain, stronger effect = higher value
Procedure, shortened: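 Compounds are applied to yeast harbouring a defined cell-cycle control change; reduced growth compared with vehicle-treated controls gives the value.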

[10] = NCI Yeast Anticancer Drug Screen. Data for the cln2 rad14 strain (AID 165);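 also: 0% = growth equal to vehicle treated cultures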; settings: S. cerevisiae cln2 rad14 strain, stronger effect = higher value
Procedure, shortened: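 Readout is yeast growth inhibition versus vehicle-treated controls, using a strain with cln2 and rad14 alterations exposed to compound.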

[11] = NCI Yeast Anticancer Drug Screen. Data for the bub3 strain (AID 167); settings: S. cerevisiae bub3 mutant strain, stronger effect = higher value
Procedure, shortened: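 Mutant yeast screening strain plus compound; vehicle-treated cultures serve as the 0% inhibition reference.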

[12] = NCI Yeast Anticancer Drug Screen. Data for the wt2 strain (AID 169); settings: S. cerevisiae wt2 strain growth inhibition, stronger effect = higher value
Procedure, shortened: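 Against vehicle-treated controls, the growth of yeast exposed to each compound was compared, and the inhibition was recorded.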

[13] = NCI Yeast Anticancer Drug Screen. Data for the mlh1 strain (AID 171);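 also: 0% = growth of vehicle-treated control cultures of the same strain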; settings: S. cerevisiae mlh1 strain growth inhibition, stronger effect = higher value
Procedure, shortened: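 Measured: yeast growth. Reference: vehicle-treated controls. Organism: strain with a defined alteration affecting DNA damage repair or cell cycle control, treated with compound.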

[14] = NCI Yeast Anticancer Drug Screen. Data for the sgs1 strain (AID 173);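 also: 0% = growth of vehicle-only control cultures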; settings: S. cerevisiae sgs1 mutant, stronger effect = higher value
Procedure, shortened: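 Each compound was added to cultures of the altered yeast strain. Growth was recorded, and inhibition was derived by comparison with vehicle controls.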

[15] = NCI Yeast Anticancer Drug Screen. Data for the mlh1 rad18 strain (AID 175); settings: S. cerevisiae mlh1 rad18 strain growth inhibition, stronger effect = higher value
Procedure, shortened: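 Genetically defined yeast (DNA repair-deficient) exposed to compounds; growth inhibition determined relative to vehicle.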

[16] = NCI Yeast Anticancer Drug Screen. Data for the rad18 strain (AID 177); settings: S. cerevisiae rad18 mutant growth inhibition, stronger effect = higher value
Procedure, shortened: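 Vehicle-treated cultures served as the baseline for scoring compound-induced growth inhibition in DNA-repair-mutant yeast.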

[17] = at 5.0 µM (retest, dose inferred, filed as 0.5)
[18] = at 50.0 µM (retest, dose inferred, filed as 5.0)

Measured: growth inhibition

COc1c(O)c(C=O)c(Br)c(C=O)c1O
active: [1]; at 100.0 µM 91% | [3]; at 11.0 µM 75% | [3]; at 33.0 µM 95% | [3]; at 100.0 µM 99% | [4]; at 100.0 µM 82% | [5]; [18] 97% | [5]; at 50.0 µM 98.2% | [5]; at 100.0 µM 86% | [6]; [18] 98% | [6]; at 50.0 µM 82.1% | [6]; at 100.0 µM 95% | [7]; at 100.0 µM 83% | [8]; [18] 96% | [8]; at 50.0 µM 99% | [9]; at 100.0 µM 90% | [10]; [18] 95% | [11]; [18] 98% | [11]; at 50.0 µM 98.9% | [11]; at 100.0 µM 97% | [12]; at 100.0 µM 89% | [13]; at 100.0 µM 95% | [14]; at 100.0 µM 94% | [15]; [18] 98% | [15]; at 50.0 µM 99% | [16]; at 100.0 µM 90%
inactive: [1]; at 1.2 µM 2% | [1]; at 3.7 µM 6% | [1]; at 11.0 µM 17% | [1]; at 33.0 µM 49% | [2]; at 1.2 µM 0% | [2]; at 3.7 µM 5% | [2]; at 11.0 µM 4% | [2]; at 33.0 µM 17% | [2]; at 100.0 µM 68% | [3]; at 1.2 µM 24% | [3]; at 3.7 µM 43% | [4]; at 1.2 µM -2% | [4]; at 3.7 µM 0% | [4]; at 11.0 µM 8% | [4]; at 33.0 µM 30% | [5]; at 1.2 µM 4% | [5]; at 3.7 µM 7% | [5]; [17] 16% | [5]; at 11.0 µM 15% | [5]; at 33.0 µM 47% | [6]; at 1.2 µM 3% | [6]; at 3.7 µM 6% | [6]; [17] 16% | [6]; at 11.0 µM 14% | [6]; at 33.0 µM 47% | [7]; at 1.2 µM 1% | [7]; at 3.7 µM 4% | [7]; at 11.0 µM 11% | [7]; at 33.0 µM 42% | [8]; [17] 16% | [9]; at 1.2 µM 2% | [9]; at 3.7 µM 0% | [9]; at 11.0 µM 17% | [9]; at 33.0 µM 40% | [10]; [17] 12% | [10]; at 50.0 µM 66.5% | [11]; at 1.2 µM -4% | [11]; at 3.7 µM -1% | [11]; [17] -1% | [11]; at 11.0 µM 3% | [11]; at 33.0 µM 54% | [12]; at 1.2 µM -1% | [12]; at 3.7 µM 2% | [12]; at 11.0 µM 5% | [12]; at 33.0 µM 30% | [13]; at 1.2 µM 5% | [13]; at 3.7 µM 2% | [13]; at 11.0 µM 9% | [13]; at 33.0 µM 43% | [14]; at 1.2 µM -2% | [14]; at 3.7 µM 3% | [14]; at 11.0 µM 12% | [14]; at 33.0 µM 53% | [15]; [17] 7% | [16]; at 1.2 µM 0% | [16]; at 3.7 µM -1% | [16]; at 11.0 µM 5% | [16]; at 33.0 µM 24%

CC(C)C(C)/C=C\C(C)C1CCC2C3=CC=C4CC(O)CCC4(C)C3CCC21C (stereo unspecified)
inactive: [1]; at 1.2 µM -1% | [1]; at 3.7 µM -2% | [1]; at 11.0 µM -1% | [1]; at 33.0 µM -1% | [1]; at 100.0 µM 17% | [2]; at 1.2 µM 2% | [2]; at 3.7 µM -1% | [2]; at 11.0 µM 0% | [2]; at 33.0 µM -3% | [2]; at 100.0 µM -3% | [3]; at 1.2 µM -2% | [3]; at 3.7 µM -3% | [3]; at 11.0 µM -9% | [3]; at 33.0 µM -9% | [3]; at 100.0 µM 1% | [4]; at 1.2 µM 0% | [4]; at 3.7 µM 3% | [4]; at 11.0 µM -1% | [4]; at 33.0 µM -9% | [4]; at 100.0 µM -4% | [5]; at 1.2 µM -1% | [5]; at 3.7 µM 5% | [5]; [17] 51% | [5]; at 11.0 µM -3% | [5]; at 33.0 µM -1% | [5]; at 100.0 µM 22% | [6]; at 1.2 µM 0% | [6]; at 3.7 µM 0% | [6]; at 11.0 µM -2% | [6]; at 33.0 µM -1% | [6]; at 50.0 µM 44.5% | [6]; at 100.0 µM -17% | [7]; at 1.2 µM -1% | [7]; at 3.7 µM 6% | [7]; at 11.0 µM 1% | [7]; at 33.0 µM -2% | [7]; at 100.0 µM 27% | [8]; [17] 17% | [8]; [18] 48% | [8]; at 50.0 µM 66.7% | [9]; at 1.2 µM 0% | [9]; at 3.7 µM -2% | [9]; at 11.0 µM -2% | [9]; at 33.0 µM -4% | [9]; at 100.0 µM 11% | [10]; at 50.0 µM 35.4% | [11]; at 1.2 µM -1% | [11]; at 3.7 µM 3% | [11]; at 11.0 µM -2% | [11]; at 33.0 µM -10% | [11]; at 50.0 µM 42% | [11]; at 100.0 µM 32% | [12]; at 1.2 µM 0% | [12]; at 3.7 µM 1% | [12]; at 11.0 µM 1% | [12]; at 33.0 µM 1% | [12]; at 100.0 µM 14% | [13]; at 1.2 µM -1% | [13]; at 3.7 µM -3% | [13]; at 11.0 µM -5% | [13]; at 33.0 µM -11% | [13]; at 100.0 µM 10% | [14]; at 1.2 µM -1% | [14]; at 3.7 µM -4% | [14]; at 11.0 µM -3% | [14]; at 33.0 µM -6% | [14]; at 100.0 µM 19% | [15]; [17] 40% | [16]; at 1.2 µM -2% | [16]; at 3.7 µM -5% | [16]; at 11.0 µM -13% | [16]; at 33.0 µM -19% | [16]; at 100.0 µM -7%
active: [5]; [18] 84% | [5]; at 50.0 µM 83.2% | [6]; [17] 89% | [6]; [18] 99% | [10]; [17] 91% | [10]; [18] 95% | [11]; [17] 99% | [11]; [18] 99% | [15]; [18] 81% | [15]; at 50.0 µM 86.5%
